Data taken from PubChem BioAssay (NCI).
About 83,000 compounds went through this panel and 20% of them were active in at least one assay; those are over-represented in the sample as a whole.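 Negative percent growth values reflect cell death: -40 means 40% of the cells present at the start died, and -100 means all died.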 Activity calls are given as the source filed them. How the source made its calls: active means growth percent below 10; inactive means the rest.

Each molecule was assayed on SR leukemia (assay: NCI-60 one-dose screen, 48 h (100 = growth as untreated, 0 = no growth, -100 = all killed)). Details: 10 µM unless noted.

| Structure (SMILES) | growth |
| --- | --- |
| O=S(=O)(c1ccc(NCSc2nc3ccccc3s2)cc1)c1ccc(NCSc2nc3ccccc3s2)cc1 | 83.4% (inactive) |
| COc1cc(/C=C2\CN(S(=O)(=O)c3ccc(C)cc3)C/C(=C\c3cc(CN4CCCC4)c(O)c(OC)c3)C2=O)cc(CN2CCCC2)c1O | -19.4% (active) |
| Cc1cccc(CN(Nc2ccccc2)c2ccccc2)n1 | 93% (inactive) |
| O=C(NS(=O)(=O)c1ccccc1)n1cc(-c2ccncc2)c(-c2cc(O)cc(Cl)c2)n1 | 42.6% (inactive) |
| CCCCN(CCC#N)C(N)=O | 130% (inactive) |
| CCOC(=O)/C(=C/c1ccc([N+](=O)[O-])cc1)C(=O)c1ccccc1 | 4.07% (active) |
| N#Cc1c(-c2ccc(F)cc2)cc(-c2cccc(Cl)c2)[nH]c1=O | 113% (inactive) |
| O=C(Nc1cccc(Cn2c(=O)[nH]c3ccc(Oc4ncccn4)cc3c2=O)c1)c1cccc(Cl)c1 | 35.9% (inactive) |
| O=C1c2c(c3c4cccnc4[nH]c3c3ccc4ccccc4c23)C(=O)N1O | 17.8% (inactive) |
| COC(=O)c1nc(-c2ccccc2)oc1S(=O)(=O)N1CCN(c2ccc(OC)cc2)CC1 | -1.38% (active) |
| O=C1c2ccccc2-c2c1c1ccncc1c(=O)n2CCCn1ccnc1 | -16.2% (active) |
| COc1cc(-c2c(-c3ccccc3)c[nH]c2C(=O)NCCCO)c(OC)c2c1OCO2 | 93.9% (inactive) |
| C=C(C)Cn1c(SCC(=O)c2cccs2)nc2sc3c(c2c1=O)CCCC3 | 44% (inactive) |
| CNC1=C([N+](=O)[O-])C(c2ccc(OC)cc2)C(C#N)=C(c2ccc[nH]2)O1 (stereo not given) | 98.2% (inactive) |
| Cn1cc(-c2nc(-c3c[nH]c4c(Cl)nccc34)cs2)c2ccccc21 | 73.7% (inactive) |
| N/C(=N\c1nc2ccccc2s1)NC(=O)Nc1ccccc1 | 15.7% (inactive) |
| C#Cc1ccc(NC(=O)Cc2ccc(/C=C/C(=O)c3nccn3C)cc2)cc1 | 20.8% (inactive) |
| Cc1cc2c(C(C)C)c(O)c(O)c(/C=N/O)c2c(O)c1-c1c(C)cc2c(C(C)C)c(O)c(O)c(/C=N/O)c2c1O | 4.52% (active) |
| O=C(Nc1ccc2[nH]ncc2c1)c1csc(Nc2ccccc2)n1 | 22.8% (inactive) |
| COC(=O)c1nc(-c2ccccc2)oc1S(=O)(=O)NCC(c1ccc(Cl)cc1)N1CCCCC1 (stereo not given) | -3.58% (active) |
| O=C(Nc1ccc(Oc2cccc(F)c2)c(Cl)c1)c1cnccn1 | 20.8% (inactive) |
| COc1ccc(Nc2nc(Nc3cc(C)[nH]n3)c3cc(OC)c(OC)cc3n2)cc1 | 0.87% [20 µM] (active) |
| COC(=O)c1cc(-c2ccc(OC)c(OC)c2)[nH]c1N/N=C/c1c(Cl)cccc1Cl | 12.1% (inactive) |
| CC(C)=CCC[C@](C)(O)C1CC[C@]2(C)[C@@H]1CC[C@@H]1[C@@]3(C)CC/C(=N\OCCC#N)C(C)(C)[C@@H]3CC[C@]12C (stereo not given in full) | 61.6% (inactive) |
| N#C/C(=C\c1cccc2cnccc12)N1N=NC2C=CC=CC21 (stereo not given) | 26.3% (inactive) |
